The source made the active and inactive calls. No rule for the calls is given here.

This test deals with Pantothenate synthetase (Mycobacterium tuberculosis (strain ATCC 25618 / H37Rv)) (UniProt P9WIL5). As to the kind of experiment: Recombinant Mtb pantothenate synthetase (PanC) inhibitors, coupled enzyme, confirmatory (AID 375).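 Also: 0% = full reaction with vehicle and 100% = no enzyme background.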 Particulars: coupled enzyme assay; at 10 µM, active compounds read high.
Pantothenate synthetase (Mycobacterium tuberculosis (strain ATCC 25618 / H37Rv)), sequence (P9WIL5 whole entry, looked up): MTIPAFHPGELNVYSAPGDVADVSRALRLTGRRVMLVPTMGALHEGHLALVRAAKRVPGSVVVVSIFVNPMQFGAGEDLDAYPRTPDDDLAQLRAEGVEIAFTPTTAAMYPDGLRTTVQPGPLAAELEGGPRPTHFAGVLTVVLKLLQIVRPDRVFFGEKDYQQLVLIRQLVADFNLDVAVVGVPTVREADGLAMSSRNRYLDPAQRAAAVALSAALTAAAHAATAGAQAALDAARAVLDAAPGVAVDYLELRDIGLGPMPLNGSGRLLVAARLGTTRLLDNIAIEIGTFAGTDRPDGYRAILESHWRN
Take `Cc1ccc(C)c(S(=O)(=O)C(C#N)c2nc3ccccc3nc2N2CC(C)OC(C)C2)c1` (stereo not drawn): the inhibition (as a rule, the relative decrease from the control value, in per cent) is 0% (inactive).

As for `COc1ccc(OC)c2[nH]c(=O)c(CCNC(=O)CC(C)C)cc12`, the inhibition is 2% (inactive).

As for `Cc1cc(=O)oc2cc(OCC(=O)OCC(=O)N3CCc4ccccc43)ccc12`, the inhibition was 3% (inactive).

With `COC(=O)COc1ccc(S(=O)(=O)NCCC2=CCCCC2)cc1`, the inhibition is 2% (inactive).

For `c1ccc2c(SCc3cn4cccnc4n3)ncnc2c1`, the inhibition was 2% (inactive).

Consider `CNC(=O)NCCN1CCCC1=O`, for which the inhibition was 6% (inactive).

For the molecule `C[N+]12CCC(CC1)C(OC(=O)C(O)(c1ccccc1)c1ccccc1)C2` (stereo not drawn), the inhibition was 0% (inactive).

In the case of `Cn1cccc1C(=O)NC(=O)CSc1nnc(C2CC2)n1-c1ccccc1`, the inhibition was 0% (inactive).

In the case of `COc1ccc(OCC(=O)N2CC3(C)CC2CC(C)(C)C3)cc1` (stereo not drawn), the inhibition is 0% (inactive).

As for `CCN(CC)C(=O)C1CCCN(c2ncnc3c2cnn3-c2ccc(Cl)cc2)C1` (stereo not drawn), the inhibition was 4% (inactive).

Turning to `CC(O)c1nc2ccccc2n1C1CCCCC1` (stereo not drawn), the inhibition was 0% (inactive).

For the molecule `O=C(NC1CC2CCC1C2)C1COc2ccccc2O1` (stereo not drawn), the inhibition was 0% (inactive).

In the case of `COc1cc(OC)c(OC)cc1CN(C)CCc1ccccn1`, the inhibition was 3% (inactive).

Take `CC1(C)CC(=O)c2cnc(NC(=O)CCc3ccccc3)nc2C1`: the inhibition was 0% (inactive).

`Nc1nc(NCc2ccco2)nn1-c1ccccc1`: the inhibition is 0% (inactive).

As for `CCCc1nn(CCc2ccccn2)c(N)c1CC`, the inhibition was 6% (inactive).

With `CCOC(=O)N1CCN(c2nc(-c3ccc(Cl)cc3)cs2)CC1`, the inhibition is 0% (inactive).

In the case of `CCCC(=O)NCCc1cc2c(C)ccc(C)c2[nH]c1=O`, the inhibition was 0% (inactive).

(Values after PubChem BioAssay.)
